Vaccinia Venus – inhibitors of vaccinia virus (Venus reporter). AID 720580. Potency, µM (titrated, usually from 36.5 µM), hits mostly inhibitors. Vaccinia virus Venus reporter expression, fluorescence. 330,000 tested, 0.46% active; calls by dose curve; tested in A549 cells; also: nearly all actives have a fitted effect of over 30% in size
FMDV inh – blocks foot and mouth disease virus; 410,000 tested, 1.2% active; Potency, µM (titrated, usually from 57.9 µM), most hits filed as inhibitors; FMDV antiviral cell-based qHTS; calls by dose curve; tested in HEK293T cells; also: read-out not given here; nearly all actives have a fitted effect of over 45% in size
Giardia FBPA inh – inhibitors of Giardia lamblia fructose-1,6-bisphosphate aldolase. A8B2U2. purified Giardia FBPA. Potency, µM (titrated, usually from 59.6 µM), most hits filed as inhibitors. 290,000 tested, 0.71% active. AID 2451; also: nearly all actives have a fitted effect of over 55% in size
Target sequence (A8B2U2 whole entry, looked up): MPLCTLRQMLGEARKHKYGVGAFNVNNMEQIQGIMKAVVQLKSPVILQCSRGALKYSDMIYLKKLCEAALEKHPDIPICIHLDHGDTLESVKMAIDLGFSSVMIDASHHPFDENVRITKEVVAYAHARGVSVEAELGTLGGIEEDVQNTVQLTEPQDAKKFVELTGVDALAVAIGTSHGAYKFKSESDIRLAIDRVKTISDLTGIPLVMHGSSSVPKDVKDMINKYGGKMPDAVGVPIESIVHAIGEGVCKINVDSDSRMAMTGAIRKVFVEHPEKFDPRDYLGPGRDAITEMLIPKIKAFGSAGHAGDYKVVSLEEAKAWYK
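40 nM FBPA preincubated 10 min at RT with compound (up to 57.5 uM final), then substrate plus GAPDH/TPI/NAD/arsenate coupling and diaphorase/resazurin added. Fluorescence read after 20 min at RT, 525/598 nm.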
HCMV inh – inhibitors of human cytomegalovirus | activity change, negative = inhibition, % at 57.5 µM | HFF cells, HCMV-luciferase reporter, 72 h; hits give low values | 410,000 tested, 4.5% active; in the data active = activity change below about -60%; inconclusive = no clear call, values can overlap the other calls; inactive = above about -39%
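HFF cells seeded 16 h at 37C, treated with compounds, infected with luciferase-reporter HCMV at MOI 1 PFU/cell; luciferase read at 72 h post infection, normalized to buffer-only and Salinomycin controls.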
Vaccinia mCherry – vaccinia inhibition (mCherry reporter). Potency, µM (top dose mostly 36.5 µM), hits mostly inhibitors. Vaccinia virus mCherry reporter infection, fluorescence. AID 720579. 310,000 tested, 0.63% active; calls by dose curve; tested in A549 cells; also: nearly all actives have a fitted effect of over 35% in size
HCV inh – inhibitors of hepatitis C virus infection; Huh7.5.1 HCVcc-Cre infection, luciferase reporter, 44 h; Potency, µM (doses to about 41.8 µM), usual class: inhibitors; 340,000 tested, 3.4% active; AID 651820
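After 44 h co-culture of compound, cells and HCVcc-Cre (~0.5 moi), substrate is added for 15 min at room temperature and luciferase measured over 15 sec. Cells were seeded at 1,000/well and pre-cultured 4 h.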
A number is an active result; n = inactive; u = inconclusive; x = no result shown; ! = repeats disagree; [ ] = dose if it differs, or a comment. Sampled rows, rich in hits. Any-hit rate of the full collection: about 7.5%. Unless noted, calls follow the shape of the dose curve; as a rule, active = well fitted curve in the direction sought with a large enough effect; inconclusive = small, poorly fitted or top-dose-only effect, or another doubt; inactive = no such curve, though single readings can be large; an effect the other way counts as inactive or inconclusive.

SMILES	Vaccinia Venus	FMDV inh	Giardia FBPA inh	HCMV inh	Vaccinia mCherry	HCV inh
CCN(CC)CCCCn1c(-c2ccccc2)nc2c(NCc3ccccc3)nc(C)nc21	x	x	n	x	x	x
CN1N/C(=C\c2ccccc2)N=C2C(=O)N(C)C(=O)N=C21	8.91µM	x	x	x	7.94µM	x
N[C@H]1CC[C@@]23CCCN2C(=O)CCC[C@H]3[C@H]1Cc1ccccc1	x	x	x	n	x	x
COc1ccc(Cn2c(=O)[nH]c3cc(C(=O)Nc4ccc(N5CCN(C)CC5)cc4)ccc32)cc1	n	n	n	n	u	u
Cc1nn(-c2ccccc2)c(C)c1NC(=O)COC(=O)c1ccc(NC(=O)CC#N)cc1	n	n	x	-67.9	n	n
C#CCOc1c(Br)cc(C2C(C(=O)OC)=C(C)NC3=C2C(=O)c2ccccc23)cc1OCC (stereo not given)	n	u	x	-63	n	x
Cn1c(=O)c2c(nc(Br)n2C/C=N/NC(N)=S)n(C)c1=O	n	n	u	-84.0	n	n
Cc1ccc(CNC(=O)c2cc(C3CC3)nc3c2cnn3C(C)C)cc1	x	n	x	n	x	u
COc1ccc(NS(=O)(=O)c2ccc(OC)c(N(C)S(=O)(=O)c3ccc(Cl)cc3)c2)cc1	u	x	n	-90.1	u	u
CC1CCN(CC2CCN(C(=O)NCc3ccccc3)CC2)CC1	n	n	x	n	n	x
Cc1ccc(S(=O)(=O)N(CC(=O)NCCc2ccc(Cl)cc2)c2ccccc2C)cc1	n	n	x	n	u	x
CNC(=O)c1cccc(NC(=O)c2cc(-c3ccccc3)nc3c2cnn3C(C)C)c1	x	u	x	n	x	3.16µM
CCOc1ccc2[nH]c(=O)c(CN(Cc3cccs3)Cc3nnnn3C(C)(C)C)cc2c1	n	x	n	u	n	n
Cc1ccc(-c2nc3c(C)cccn3c2Nc2ccccc2C)s1	n	n	x	-65	n	x
COc1ccc(Oc2nc3c(c(=O)n(C)c(=O)n3C)n2Cc2cccc(OC)c2)cc1	n	u	n	n	x	n
CCN(c1nc(N)c(C(=O)N=C(N)N)nc1Cl)C(C)C	n	n	n	-62.0	n	u
Cc1cccc(NC(=O)N2CCC(CN3CCCCCC3)CC2)c1C	n	n	x	u	n	x
COc1cc2c(NC3CCN(C)CC3)nc(N3CCCCC3)nc2cc1OCCOCCN1CCCC1	10µM	x	x	x	u	x
N#C/C(=C\c1ccc(Sc2nc3ccccc3[nH]2)o1)c1ccccc1	u	u	n	-96	x	10µM
Cc1cc(/C=N/NC(=O)C(=O)N2CCCC2)c(C)n1-c1cccc(Br)c1	n	n	n	n	n[1.46 µM]	u
CCOc1cc(CNCCSc2nnnn2-c2ccccc2)ccc1OC	n	u	x	n	n	x
O=C(CCCC(=O)N(CC(=O)NC1CCCCC1)c1ccccc1F)Nc1ccccn1	n	n	n	n	n	n
Cc1cc(C)cc(SCc2noc(C(=O)NCCCN3CCOCC3)c2C(=O)NCCCN2CCOCC2)c1	u	n	n	n	n	1µM
CCOc1ccc(/C=N/NC(=O)c2cc3c(OC)cc(OC)c(OC)c3[nH]2)cc1	x	n	n	n	x	11.2µM
Cc1[nH]nc2c1C(c1cc(Br)cs1)C(C#N)=C(N)O2 (stereo not given)	n	u	u	-98.4	n	u
SMILES	Vaccinia Venus	FMDV inh	Giardia FBPA inh	HCMV inh	Vaccinia mCherry	HCV inh
Cc1ccc(-n2nnc(-c3nsc(NC(=O)c4ccc(C)c(C)c4)n3)c2C)cc1	n	n	x	n	n	x
C=CCc1cccc(/C=N/NC(=O)c2ccccc2Br)c1O	x	n	u	-99	x	14µM
O=C(COC(=O)/C=C/c1ccc(Cl)cc1Cl)Nc1cccc(S(=O)(=O)NC2=NCCC2)c1	n	n	x	-69	n	x
O=C(O)c1ccc(CSCc2ccccc2)o1	n	n	x	-84.7	n	x
CC(C)NC(=S)N/N=C/c1ccc2c(c1)OCCO2	n	n	n	-67	n	n
CCOc1ccc(/C=C/c2c([N+](=O)[O-])c(=O)n(C)c(=O)n2C)cc1	n	n	n	-75	n	n
CCC(=O)Nc1sc2c(c1C(N)=O)CCC2	x	n	n	n	x	n
NC(=O)c1ccccc1NC(=O)CN1CCCCCC1	n	n	x	n	n	n
NC(Cc1ccc(F)cc1)c1csc(Nc2cnccn2)n1 (stereo not given)	11µM	n	x	n	10µM	x
c1ccc(CNc2c3ccccc3nc3ccccc23)cc1	11µM	n	n	-100	u	u
CSc1ccc(NC(=O)CSc2nc3[nH]c(=O)cc(O)c3s2)cc1	x	n	x	n	x	n
COc1ccc(S[C@]2(C(=O)NCC(F)(F)F)CC(=O)N[C@@H]2c2ccc(OC)cc2)cc1	x	x	x	n	x	x
CC(C)(C)c1ccc(OCC(=O)NCC2(N3CCOCC3)CCCCC2)cc1	n	u	x	-72.7	n	x
O=C(NN=Cc1cccc(O)c1O)c1ccccc1	u	n	x	-94	10µM	x
Cc1c(/C=N/NC(=O)C(NC(=O)c2ccc3c(c2)OCO3)C(C)C)c2ccccc2n1C (stereo not given)	n	n	n	-80	u	11µM
COc1ccccc1Nc1cc(C(=O)N2CCc3ccccc3C2)c2ccccc2n1	x	x	n	x	x	x
COc1ccc(NC(=O)CN(C)S(=O)(=O)c2ccc3nc(C)sc3c2)cc1	n	n	x	n	n	x
COc1ccc(NC(=O)CCN2CCN(c3cccc(Cl)c3)CC2)cc1	n	n	x	n	n	x
O=C(C(=O)N1CCOCC1)c1cn(Cc2ccccc2Cl)c2ccccc12	x	n	n	n	x	n
COc1cc2c(cc1OC)C(c1ccccc1C)CC(=O)N2 (stereo not given)	n	n	n	n	n	n
CCS(=O)(=O)c1ncc(Cl)c(C(=O)Nc2ccccc2OC)n1	n	3.55µM	n	n	n	u
CC(=C/c1ccccc1)/C=N/NC(=O)c1ccccn1	n	u	n	n	n	n
N/C(=N\OC(=O)c1ccc(Cl)c([N+](=O)[O-])c1)c1ccccn1	u	n	n	-63	n	u
CO[C@H]1C=CO[C@@]2(C)Oc3c(C)c(O)c4c(O)c(c5c(nc6cc(C)ccn65)c4c3C2=O)NC(=O)/C(C)=C\C=C[C@H](C)[C@H](O)[C@@H](C)[C@@H](O)[C@@H](C)[C@H](OC(C)=O)[C@@H]1C	n	n	x	x	n	x
C(=C\c1ccnc2ccccc12)/c1ccc(-[n+]2cc[n+](-c3ccc(/C=C/c4ccnc5ccccc45)cc3)cc2)cc1	n	x	x	x	n	x
SMILES	Vaccinia Venus	FMDV inh	Giardia FBPA inh	HCMV inh	Vaccinia mCherry	HCV inh
Cc1c(C)c2ccc(OCc3ccc(C(=O)O)o3)c(C)c2oc1=O	x	18µM	n	-101	x	n
C/C(=N\NC(=O)c1ccc(Cn2cc(Br)cn2)o1)c1ccc(NC(=O)c2ccoc2C)cc1	u	n	n	n	u	7.1µM
CCc1c(C)nc2ncnn2c1N1CCCC(C(=O)Nc2cc(F)ccc2C)C1 (stereo not given)	u	35.5µM	n	n	x	n
COc1cccc(/C(C#N)=C/c2c(-c3ccc(Cl)cc3)nc3c(C)cccn23)c1	n	n	n	u	x	11µM
COc1cccc2cc(/C(=N/O)c3ccc(Br)cc3)oc12	x	n	n	-65.9	x	n
COc1cc(-c2ccc3sc(-c4ccsc4)c(C#CCO)c3c2)cc(OC)c1OC	u	n	x	n	u	3.2µM
CCCCCCCC(=O)N/N=C(\C)c1ccc(O)cc1O	n	n	n	-69.9	n	n

High-throughput results as filed in PubChem BioAssay.
